PubChem BioAssay (NCATS)
Results filed as inconclusive are left out. Where a call stands in place of a potency, no number is given. Where a structure was tested more than once in an assay, its records may differ in their call. The source made the active and inactive calls. Calls come from the whole dose curve; as a rule, active = well fitted inhibition curve with a large enough effect; inconclusive = small, poorly fitted or top-dose-only effect; inactive = flat fitted curve, though single readings scatter.

Biological target: Glutathione peroxidase 1 (Homo sapiens) (UniProt P07203)
Assay: Primary qHTS Assay for Inhibitors of Recombinant Selenoprotein Glutathione Peroxidase 1 (GPX1) (AID 1845191); note: nearly all actives have a fitted effect of over 65% in size
Conditions: recombinant GPX1, GR-coupled NADPH fluorescence, 15 min; series mostly up to 48.8 µM
Excerpt: Assay Provider: Elias S.J. Arner MD PhD.
Department of Medical Biochemistry and Biophysics
Karolinska Institutet, Solna, Stockholm, Sweden
Selenoprotein glutathione peroxidases (GPX), like the ubiquitously expressed GPX1 and the ferroptosis modulator GPX4, enact their antioxidant activities by reducing hydroperoxides using glutathione. […] GPX1 and GPX4 inhibitors have thus shown promise as anti-cancer agents. Existing inhibitors are often promiscuous, or modulate GPX activity only indirectly, so novel direct inhibitors identified through screening against GPX1 and GPX4 could be valuable. Here, we developed optimized glutathione reductase (GR)-coupled GPX assays for the biochemical high-throughput screen (HTS) of almost 12,000 compounds with known mechanisms of action. Initial hits were triaged using a GR counter-screen, assessed for isoform specificity using a separate GPX2 assay, and were assessed for general selenocysteine-targeting activity using a thioredoxin reductase (TXNRD1) assay. With this suite of assays, we identified novel GPX1/GPX2- and GPX4-specific inhibitors and can here present a validated pipeline for future discovery research for selenoprotein-targeting agents.
SEQUENCE No. (e.g., 1, 2, 3, etc.); […] (e.g., Cells, Incubation, Reagent, etc.); VALUE; DESCRIPTION.
1; Reagent 1; 3 uL; GPx1 enzyme or no enzyme control in 1536-well, black, solid Greiner assay plate.
2; Compound; 25 nL; Kalypsis pin tool (Wako USA) equipped with a 1536-well pin head.
3; Incubation; 30 min; room temperature.
4; Reagent 2; 1 uL; 10 nM GPX1, 1 mM GSH, 0.5 mM CHP, 0.5 mM NADPH, 100 nM GR, 0.01% BSA substrate
5; Detection; Fluorescence; ViewLux microplate reader, excitation 340 nm and emission 450 nm.
6; Incubation; 15 min; room temperature.
7; Detection; Fluorescence; ViewLux microplate reader, excitation 340 nm and emission 450 nm.
NOTES (numbers refer to Sequence numbers above)
1. 3 uL of 16.66 nM GPX1 and 0.016% BSA in assay buffer (50 mM Tris-HCl, 2 mM EDTA (pH 7.5), 150 mM NaCl) was added to columns 3-48 of 1536-well assay plates using a BioRAPTR Flying Reagent Dispenser (Let's Go Robotics (LGR), Carlsbad, CA). A no-enzyme control (0.01% BSA in TES assay buffer) was added to columns 1-2.
2. 25 nL of test compounds and DMSO controls were added to each well with a pin tool (Kalypsys).
3. The assay plates were incubated for 30 minutes at room temperature.
4. 1 uL of master mix (500 nM glutathione reductase (GR), 5 mM reduced glutathione (GSH), 2.5 mM NADPH in assay buffer) was added. 1 uL of cumene hydroperoxide (CHP) ([2.5 mM] in 50% EtOH) was then added within 5 minutes to initiate the reaction. Final concentrations were: 10 nM GPX1, 1 mM GSH, 0.5 mM CHP, 0.5 mM NADPH, 100 nM GR, 0.01% BSA.
5. Initial fluorescence readout (t=0) at 340/450 nm was measured using a ViewLux multimodal detector (PerkinElmer, Waltham, MA).
7. Endpoint fluorescence readout (t=15) at 340/450 nm was measured 15 min after room temperature incubation.
Potency is the fitted concentration of half-maximal effect.

Chain of Glutathione peroxidase 1 (Homo sapiens) (P07203 whole entry, looked up): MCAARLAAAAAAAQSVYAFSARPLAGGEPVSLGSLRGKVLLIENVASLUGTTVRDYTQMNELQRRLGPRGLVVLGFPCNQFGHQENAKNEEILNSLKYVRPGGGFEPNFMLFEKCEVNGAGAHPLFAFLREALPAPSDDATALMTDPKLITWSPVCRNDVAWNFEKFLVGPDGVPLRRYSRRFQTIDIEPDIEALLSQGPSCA

How did the Potency turn out when `NNCCc1ccccc1` was run?
Its Potency is “inactive”.

How did the Potency turn out when `CCc1cc(Nc2nccc(-c3c(-c4ccc(OC)c(C(=O)Nc5c(F)cccc5F)c4)nc4ccccn34)n2)c(OC)cc1N1CCC(N2CCN(S(C)(=O)=O)CC2)CC1` was run?
Its Potency is “inactive”.

With `OC(CN1CCC(Cc2ccc(F)cc2)CC1)c1ccc(Cl)cc1` (stereo not given) as the compound, how does the Potency read?
Its Potency is “inactive”.

Which Potency does the source give for `CS(=O)(=O)Oc1ccc2c(NC(N)=O)c(C(=O)c3ccc(Cl)cc3Cl)oc2c1` here?
The Potency was “inactive”.

How did the Potency turn out when `CCCS(=O)(=O)Nc1ccc(F)c(C(=O)c2c[nH]c3ncc(-c4ccc(Cl)cc4)cc23)c1F` was run?
Its Potency is “inactive”.

With `N=c1nc(N2CCCCC2)cc(N)n1O` as the compound, how does the Potency read?
The Potency was “inactive”.

How did the Potency turn out when `NC(=O)c1ccc(-c2nc(-c3ccc4c(c3)OCCO4)c(-c3ccccn3)[nH]2)cc1` was run?
Its Potency is “inactive”.

Which Potency does the source give for `Oc1cccc(-c2nc(N3CCOCC3)c3oc4ncccc4c3n2)c1` here?
The Potency was “inactive”.

Which Potency does the source give for `Cc1cc(-c2ccc(CC(=O)Nc3ccc(-c4cccnc4)cc3)cc2)ccn1` here?
Its Potency is “inactive”.

With `COc1ccc(-c2c(-c3ccc(O)cc3O)n[nH]c2C)cc1` as the compound, how does the Potency read?
The Potency was “inactive”.

With `N#Cc1ccc(C(c2ccc(C#N)cc2)n2cncn2)cc1` as the compound, how does the Potency read?
The Potency was “inactive”.

With `CCN(CC)CCCC(C)Nc1nc(C)cc(Nc2ccc3nc(C)cc(N)c3c2)n1` (stereo not given) as the compound, how does the Potency read?
The Potency was “inactive”.

With `Cc1[nH]c(=O)c(C#N)cc1-c1ccncc1` as the compound, how does the Potency read?
The Potency was “inactive”.

`NC(=O)c1ccc(-c2nc(-c3ccc4c(c3)OCO4)c(-c3ccccn3)[nH]2)cc1` was tested. Which Potency did it give?
Its Potency is “inactive”.

How did the Potency turn out when `CC[C@@H](C)[C@H](NC(=O)[C@H](CC1CCCCC1)NC(=O)c1ccno1)C(=O)N1CCC2(CCc3ccccc32)CC1` was run?
Its Potency is “inactive”.

How did the Potency turn out when `O=C(O)[C@@H](c1ccc(OCc2ccc3ccccc3n2)cc1)C1CCCC1` was run?
Its Potency is “inactive”.

How did the Potency turn out when `COCCNCCCn1c(C(=O)CF)c(-c2ccc(C)cc2)c2c(N)ncnc21` was run?
Its Potency is “inactive”.

Which Potency does the source give for `Cc1cnc(Nc2ccc(OCCN3CCCC3)cc2)nc1Nc1cccc(S(=O)(=O)NC(C)(C)C)c1` here?
Its Potency is “inactive”.

How did the Potency turn out when `Nc1nccc(-c2ccc3noc(-c4ccc(Cl)cc4)c3c2)n1` was run?
The Potency was “inactive”.

How did the Potency turn out when `COc1cc2nccc(Oc3ccc(NC(=O)NC4CC4)c(Cl)c3)c2cc1C(N)=O` was run?
Its Potency is “inactive”.

How did the Potency turn out when `O=NN(CCCl)C(=O)NCCCl` was run?
Its Potency is “inactive”.

`Cc1cc(SCc2sc(-c3ccc(C(F)(F)F)cc3)nc2C)ccc1OCC(=O)O` was tested. Which Potency did it give?
Its Potency is 20.2 µM (active) and inactive.

With `OCCC#Cc1nc(-c2ccc(F)cc2)c(-c2ccncc2)n1CCCc1ccccc1` as the compound, how does the Potency read?
The Potency was “inactive”.

With `CC(C[N+](C)(C)C)OC(N)=O` (stereo not given) as the compound, how does the Potency read?
The Potency was “inactive”.

`C[C@@H]1CN(Cc2ccc(F)cc2)[C@@H](C)CN1C(=O)c1cc2c(C(=O)C(=O)N(C)C)cn(C)c2cc1Cl` was tested. Which Potency did it give?
Its Potency is “inactive”.

For `C#Cc1cccc(Nc2ncnc3cc(OCCOC)c(OCCOC)cc23)c1`, which Potency is on record?
Its Potency is “inactive”.

How did the Potency turn out when `CCn1c(-c2nonc2N)nc2cnc(Oc3cccc(NC(=O)c4ccc(OCCN5CCOCC5)cc4)c3)cc21` was run?
Its Potency is “inactive”.

Which Potency does the source give for `Cc1ccnc(NS(=O)(=O)c2ccc(NC(=O)Nc3ccc(S(=O)(=O)Nc4nccc(C)n4)cc3)cc2)n1` here?
Its Potency is “inactive”.

Which Potency does the source give for `Cc1cnc(NC(=O)C2=C(O)c3ccccc3S(=O)(=O)N2C)s1` here?
Its Potency is “inactive”.

How did the Potency turn out when `CC(C)(C)NCC(O)c1ccc(O)c(CO)c1` (stereo not given) was run?
The Potency was “inactive”.

`CCC(=O)N[C@H]1CC[C@H](C(=O)N(C)c2ccc(-c3nc4ccccc4o3)cc2)C1` was tested. Which Potency did it give?
The Potency was “inactive”.

With `COc1ccc2c3n(c(=NC(=O)c4cccnc4)nc2c1OC)CCN3` as the compound, how does the activity, negative = inhibition read?
Its activity, negative = inhibition is 0.782% [at 4.49 µM] (inactive).

With `NC(=O)C1CCCc2c1[nH]c1ccc(Cl)cc21` (stereo not given) as the compound, how does the Potency read?
The Potency was “inactive”.

With `CCOc1cc(C(=O)Nc2ccc(Cl)c(-c3nc4ccccc4[nH]3)c2)cc(OCC)c1OCC` as the compound, how does the Potency read?
The Potency was “inactive”.

For `COc1ccccc1-c1cccc(-c2c(O)c3cc(C#N)c(Cl)cc3[nH]c2=O)c1`, which Potency is on record?
The Potency was “inactive”.

How did the Potency turn out when `Clc1ccc(Nc2nnc(Cc3ccncc3)c3ccccc23)cc1` was run?
The Potency was “inactive”.

How did the Potency turn out when `COc1cccc2cc(-c3nc(C4CCC(C(=O)O)CC4)n4ncnc(N)c34)[nH]c12` (stereo not given) was run?
Its Potency is “inactive”.

How did the Potency turn out when `CC(C)OC(=O)C1=CN(C(=O)c2ccc(F)c(F)c2)CC(C)(C)c2c1[nH]c1ccccc21` was run?
The Potency was “inactive”.

`NC(=O)c1ccc(I)c([N+](=O)[O-])c1` was tested. Which Potency did it give?
The Potency was “inactive”.

How did the Potency turn out when `CCOC(=O)N1CCC(=C2c3ccc(Cl)cc3CCc3cccnc32)CC1` was run?
Its Potency is “inactive”.
